# Screens as filed in PubChem.
# This is a sample that favours compounds with a hit; in the whole collection about 6.6% have one here.
# HT1080-NT tox: qHTS for induction of synthetic lethality in tumor cells producing 2HG: qHTS for the HT-1080-NT fibrosarcoma cell line | Potency, µM (series often up to 46.1 µM), hits mostly cytotoxic | AID 686970, 2013 | actives 1.6% (n = 360,000) | HT-1080-NT fibrosarcoma viability, CellTiter-Glo ATP luminescence, 48 h;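 note: NT is the 2HG producing partner of a matched IDH1 knockdown line; nearly all actives have a fitted effect of over 55% in size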
#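 Toxicity toward the 2HG-producing NT line was scored as %Activity, normalised to DMSO and no-cell wells, from CellTiter-Glo luminescence after 48 hours' treatment.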
# TGFb inhibitor: qHTS for Inhibitors of TGF-b. Potency, µM (titrated, usually from 46.1 µM), most hits filed as inhibitors. HepG2 CAGA-GFP TGF-b/SMAD3 reporter, GFP fluorescence, 18 h; TGF-beta stimulated, 500 pg/mL final. actives 1.2% (n = 410,000); note: nearly all actives have a fitted effect of over 65% in size
#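 HEPG2 CAGA-GFP reporter cells (1000/well, DMEM with 1% FBS) received compounds, then recombinant TGF-beta at 500 pg/mL final for 18 hours at 37 degrees C. Per-cell GFP summed per well was normalised to unstimulated and stimulated DMSO controls before curve fitting.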
# HepG2 viability: qHTS for Inhibitors of TGF-b: Cytotox Counterscreen; actives 0.76% (n = 410,000); Potency, µM (top dose mostly 46.1 µM), hits mostly cytotoxic; AID 588856, 2011; HepG2 CAGA-GFP viability, ATP luminescence, 18 h
#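 HepG2 CAGA-GFP cells (1000/well, DMEM with 1% FBS) received compound, then TGF-beta at 500 pg/mL final, and were incubated 18 hours at 37 degrees C. Viability was read by CellTiter-Glo luminescence. Media-only wells were set as complete cell-killing and DMSO as no toxicity.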
# KB-V1 MDR tox: qHTS assay for MDR1-selective chemotherapeutics: Primary screen using the drug-selected MDR subline cells KB-V1. KB-V1 MDR cells viability, CellTiter-Glo, 72 h. Potency, µM (doses to about 46.1 µM), usual class: cytotoxic. actives 3.4% (n = 400,000). AID 1347076, 2019; note: nearly all actives have a fitted effect of over 60% in size
#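 Compound-treated KB-V1 multidrug-resistant cells, 72 h, 37 degrees C; viability by CellTiter-Glo. Fitted qHTS curves give the values.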
# HT1080 IDH1KD tx: qHTS for induction of synthetic lethality in tumor cells producing 2HG: qHTS for the HT-1080-IDH1KD cell line; HT-1080 IDH1 knockdown viability, ATP luminescence, 48 h; Potency, µM (top dose mostly 46.1 µM), actives largely listed as cytotoxic; actives 2% (n = 360,000); AID 686971, 2013
#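 After a 2 h attachment period, IDH1KD HT-1080 cells took pin-transferred compound for 48 h at 37 °C; ATP-based luminescence after 10 min room-temperature reagent incubation reported viability.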
# KB-3-1 cytotox: qHTS assay for MDR1-selective chemotherapeutics: Primary screen using the parental adenocarcinoma cell KB-3-1. AID 1347075, 2019. KB-3-1 viability, CellTiter-Glo ATP luminescence, 72 h. Potency, µM (highest dose often 46.1 µM), actives largely listed as cytotoxic. actives 1.4% (n = 400,000); note: nearly all actives have a fitted effect of over 60% in size
#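 KB-3-1 cells, DMEM (no phenol red) + 10% FBS; compound by pin transfer, 72 h, 37 °C. Readout: CellTiter-Glo luminescence after 10 min. Data normalized, curve-fitted.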
# Hits are given with their value; – = inactive; ? = inconclusive; · = no result given; ! = not active in a repeat; [ ] = dose if it differs, or a comment. Calls come from the whole dose curve; as a rule, active = well fitted curve in the direction sought with a large enough effect; inconclusive = small, poorly fitted or top-dose-only effect, or another doubt; inactive = no such curve, though single readings can be large; an effect the other way counts as inactive or inconclusive.
SMILES,HT1080-NT tox,TGFb inhibitor,HepG2 viability,KB-V1 MDR tox,HT1080 IDH1KD tx,KB-3-1 cytotox
CCCOc1ccc(C2C(=O)N(C3CCCCCC3)CC(=O)N2Cc2ccc(OC)cc2)cc1OC (centres undefined),·,–,–,·,·,·
COc1cc(/C=N/N2CCN(c3ccccc3OC)CC2)ccc1O,–,–,–,–,–,–
COc1ccc(C(=O)c2sc(Nc3ccccc3)nc2N)cc1,–,11µM,–,13µM!,–,–
O=C(CN(c1ccc(F)cc1)S(=O)(=O)c1ccc2c(c1)OCCO2)NCc1ccccc1,–,?,–,–,?,–
Nc1nc2c(nnn2C2CC(O)C(CO)O2)c(=O)[nH]1 (centres undefined),?,?,–,1.3µM,5.2µM,2.3µM
Cc1ccc(C(=O)Oc2ccc(Cl)c3cccnc23)cc1[N+](=O)[O-],–,11.2µM,–,–,–,?
COc1cccc(Nc2ccc([N+](=O)[O-])c3nonc23)c1,15µM,–,–,–,23µM,–
CCCCCCCC/C=C\CCCCCCCC(=O)NCCc1ccc(O)c(O)c1,4.6µM,?,–,?,23µM,?
CC1(C)CC(=O)c2cc(-c3nc(-c4ccc(Cl)cc4)cs3)c(=O)n(-c3cccc(F)c3)c2C1,·,–,–,–,·,–
CCOC(=O)c1cocc1C(=O)O,–,?,1.6µM,?,–,–
O=C(COC(=O)c1c2c(nc3ccccc13)CCN(Cc1ccccc1)C2)Nc1c(F)cccc1F,–,–,–,18.4µM,–,–
Cc1[nH]n(-c2nc(-c3cccc([N+](=O)[O-])c3)cs2)c(=O)c1C,–,–,–,16.4µM,–,–
CC1(C)CC(=O)C(C=Nc2ccccc2)=C(O)C1,–,–,–,–,–,–
CCn1c(=O)cc(SCC(=O)NCc2ccc(F)cc2Cl)c2ccccc21,·,–,–,–,·,–
COc1ccc(S(=O)(=O)NCCc2csc3nc(-c4ccc(OC)c(OC)c4)nn23)cc1C,·,–,–,·,·,·
CCS(=O)(=O)N1CCN(S(=O)(=O)c2ccccc2[N+](=O)[O-])CC1,–,–,–,–,–,–
CCOC(=O)C1CCN(C(=O)c2sc3nc(-c4ccc(F)cc4)cn3c2C)CC1,–,–,–,23.1µM,–,–
CN(C)CCN(C(=O)c1ccc(C(=O)c2ccccc2)cc1)c1nc2cc3c(cc2s1)OCCO3,–,–,–,–,–,–
CC(=O)Nc1cccc(-c2ccnc3c2CC(C)(C(=O)Nc2cccc(OC(F)(F)F)c2)O3)c1 (centres undefined),9.2µM,14µM,–,?,?,?
CCc1cccc(NC(=O)c2ccc(Cn3nc(C)cc3C)o2)c1,–,–,–,14.6µM,–,–
CN1CCN(c2ncc3c(n2)CCN(Cc2ccccc2Cl)C3)CC1,·,–,–,–,·,–
Cc1ccc(Cn2c(C(CO)Nc3nc(-c4ccc(Cl)c([N+](=O)[O-])c4)cs3)nc3ccccc32)cc1 (centres undefined),?,16µM,–,?,–,?
CCn1c(SCC(=O)NCc2ccco2)nnc1-c1cccc(N(C)C)c1,·,–,–,–,·,–
CCc1ccc(C(C(=O)NC2CCCC2)N(C(=O)/C=C/C(=O)Nc2cc(C)on2)c2ccccc2C)cc1 (centres undefined),–,?,–,–,–,?
Cc1ccn2c(=O)cc(COc3cccc(NC(=O)Nc4cccc(Cl)c4C)c3)nc2c1,·,–,–,–,·,–
CCOc1cc(CNC2CCCC2)ccc1OCc1ccccc1Cl,–,?,–,21µM,–,?
CCOC(=O)Cc1csc(NC(=O)CCS(=O)(=O)Cc2ccccc2)n1,?,–,–,–,10µM,–
Cc1ccc2nc(-c3ccc(F)cc3)nc(SCC(=O)NCC3CCCO3)c2c1 (centres undefined),–,–,–,–,–,?
